# Results reported in PubChem BioAssay (EPA / NIEHS).
# Activity calls are given as the source filed them. How the source made its calls: active means hit-call score of the fitted dose curve at least 0.9, where 1 is the maximum; inactive means score below 0.9.
# Assay: ATG_VDRE_CIS: Attagene CIS-FACTORIAL HepG2 Assay for human Vitamin D Receptor Element (VDRE) (AID 2282968)
# Conditions: HepG2 VDRE cis-reporter transcription, actives raise or lower the signal
# Procedure: ATG_CIS is a cell-based, multiplexed-readout assay that uses HepG2, a human liver cell line, with measurements taken at 24 hours after chemical dosing in a 24-well plate.ATG_VDRE_CIS is one of 52 assay component(s) measured or calculated from the ATG_CIS assay. It is designed to make measurements of mRNA induction, a form of inducible reporter, as detected with fluorescence intensity signals by Reverse transcription polymerase chain reaction (RT-PCR) and Capillary electrophoresis technology.Data from the assay component ATG_VDRE_CIS was analyzed into 1 assay endpoint. This assay endpoint, ATG_VDRE_CIS, was analyzed with bidirectional fitting relative to DMSO as the negative control and baseline of activity. Using a type of inducible reporter, measures of mRNA for gain or loss-of-signal activity can be used to understand the reporter gene at the transcription factor-level as they relate to the gene VDR. Furthermore, this assay endpoint can be referred to as a primary readout, because this assay has produced multiple assay endpoints where this one serves a reporter gene function. To generalize the intended target to other relatable targets, this assay endpoint is annotated to the nuclear receptor intended target family, where the subfamily is non-steroidal.
# Human liver HepG2 cells are transiently transfected with multiple reporter transcription units (MRTUs) in 6-well plates using FuGene 6 reagent (Roche; 3 ml FuGene/1 mg DNA). The MRTU constructs are regulated by a cis-regulating element (promoter). […] A major difference between the CIS and TRANS system is that in CIS activities of endogenous TFs are measured, whereas the TRANS assay evaluates changes in activities of exogenous, chimeric NR-Gal4 proteins. […] At the end of 24 hour incubation, total RNA was isolated using TriZol reagent (Invitrogen). The isolated RNA is then reverse-transcribed using oligo(dT) primer and Mo-MLV reverse transcriptase (Invitrogen) with DNAse I (Ambion) treatment for 30 min. The one-tenth of the produced cDNA was amplified by PCR using Taq DNA polymerase (Invitrogen) and two reporter sequence-specific primers. The PCR products were fluorescently labeled by primer extension with 6-arboxyfluorescein (6-FAM) 5'-labeled reporter sequence-specific primer (2 min at 95 C, 20 s at 68 C and 10 min at 72 C) and these products were digested with 5U of HpaI (New England Biolabs) for 2h at 37 C. The fragments were purified using Qiaquick PCR columns (Qiagen), analyzed on an ABI 3130xL genetic analyzer (Applied Biosystems) with peak positions identified by using a set of X-rhodamine (ROX)-labeled MapMarker1000 molecular weight standards (BioVentures). The raw capillary electrophoresis data was processed using Attagraph software (Attagene).
Structure (SMILES),outcome,AC50
COc1ccccc1OCC(O)CO (stereo not given),inactive,
CC(=O)CCc1ccccc1,inactive,
CC(C)CC(=O)O,inactive,
COC(=O)[C@]1(C)CCC[C@@]2(C)[C@H]1CC=C1C=C(C(C)C)CC[C@@H]12,,26.4 µM (active)
O=C(O)c1nc(Cl)c(Cl)c(Cl)c1Cl,inactive,
NCc1ccccc1,inactive,
COC(OC)C(C)c1ccccc1 (stereo not given),inactive,
CC/C=C\CCCCCO,inactive,
NC(=O)c1ccc(N)cc1,inactive,
Nc1nnc(-c2ccc([N+](=O)[O-])o2)o1,inactive,
Brc1ccc(Oc2ccc(Br)cc2)cc1,inactive,
O=C1NC(=O)[C@@H]2CC=CC[C@H]12,inactive,
CCCCOC(=O)COc1ccc(Cl)cc1Cl,inactive,
CCCCC(CC)COC(=O)CS (stereo not given),,26.4 µM (active)
OCCOCCOCCOCCOCCO,inactive,
CC/C=C\CCO,inactive,
O=[N+]([O-])c1ccccc1C(F)(F)F,inactive,
Cc1cc(-n2nc3ccc(Cl)cc3n2)c(O)c(C(C)(C)C)c1,inactive,
CCCCCC[C@@H](O)C/C=C\CCCCCCCC(=O)O,inactive,
COc1cccc(OC)c1C(=O)O,inactive,

Structure (SMILES),outcome,AC50
CCCCCCCCCCCCCCCCCC[N+](C)(C)C,,6.1 µM (active)
Oc1ccc(Oc2ccccc2)cc1,,38.4 µM (active)
C1=CCC=C1,inactive,
C/C=C(\C)C(=O)OCC/C=C\CC,inactive,
COC(=O)/C=C\C(=O)OC,,49.6 µM (active)
CC/C=C\CC1=C(C)CCC1=O,inactive,
N#CCN(CC#N)CCN(CC#N)CC#N,inactive,
[O-][n+]1ccc(Cl)cc1,inactive,
NC(=O)c1ccc([N+](=O)[O-])cc1Cl,inactive,
CN(C)c1ccc(C(c2ccccc2)c2ccc(N(C)C)cc2)cc1,,7.62 µM (active)
C=CN1CCCCCC1=O,inactive,
C=CCOCC(CC)(CO)COCC=C,inactive,
c1ccc2c(c1)Oc1ccccc1S2,inactive,
Cc1cccnc1,inactive,
Nc1ccc(S(=O)(=O)Nc2cnc3ccccc3n2)cc1,inactive,
Sc1nc2ccccc2s1,inactive,
CC(C)(Oc1ccc(Cl)cc1)C(=O)O,inactive,
CCCCCCC1CCC(=O)O1 (stereo not given),inactive,
CCCOCCC,inactive,
CCCc1c(OCCCCc2nn[nH]n2)ccc(C(C)=O)c1O,inactive,
